# Reference: PubChem BioAssay
# Calls of active or inactive are those of the source.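 Rule for the calls: active = at least 20% inhibition of 6-phosphogluconate dehydrogenase activity; inactive = the rest.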
# Target: 6-phosphogluconate dehydrogenase, decarboxylating (Homo sapiens) (UniProt P52209)
# Assay: inhibition of human phosphogluconate dehydrogenase – biochemical, recombinant enzyme, NADPH absorbance, primary screen (AID 1159550)
# Settings: recombinant 6PGD, NADPH absorbance 341 nm; at 10 µM; active compounds read high
# 6-phosphogluconate dehydrogenase, decarboxylating (Homo sapiens), sequence (P52209 whole entry, looked up): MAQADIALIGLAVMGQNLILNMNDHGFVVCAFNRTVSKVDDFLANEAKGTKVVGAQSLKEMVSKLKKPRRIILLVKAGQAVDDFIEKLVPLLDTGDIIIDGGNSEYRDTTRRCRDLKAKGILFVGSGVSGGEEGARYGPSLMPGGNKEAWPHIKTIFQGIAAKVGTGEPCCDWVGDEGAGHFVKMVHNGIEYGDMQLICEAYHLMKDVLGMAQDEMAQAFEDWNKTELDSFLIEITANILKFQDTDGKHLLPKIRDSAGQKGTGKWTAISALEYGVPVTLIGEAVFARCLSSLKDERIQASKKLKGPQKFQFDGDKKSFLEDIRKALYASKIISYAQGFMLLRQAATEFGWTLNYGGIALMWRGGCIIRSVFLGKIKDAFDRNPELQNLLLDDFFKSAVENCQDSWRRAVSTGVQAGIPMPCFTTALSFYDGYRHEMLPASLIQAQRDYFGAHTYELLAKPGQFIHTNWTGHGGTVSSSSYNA
row,Structure (SMILES),inhibition
1,C=C(C)[C@H]1Cc2c(ccc3c(=O)c4c(oc23)COc2cc(OC)c(OC)cc2-4)O1,-6.24% (inactive)
2,CC1(C)C(O)CC(O)C2(C)C1CC(O)C1(C)C2CCC2(C)C(c3ccoc3)OC(=O)C3OC321 (centres undefined),-7.21% (inactive)
3,c1cc2c(cc1[C@H]1OC[C@@H]3[C@H]1CO[C@H]3c1ccc3c(c1)OCO3)OCO2,-14.7% (inactive)
4,CCN1CC2(COC)C(O)CC(OC)C34C5CC6(O)C(OC)C(O)C(OC(C)=O)(C5C6OC(=O)c5ccccc5)C(C(OC)C23)C14 (centres undefined),17.1% (inactive)
5,NCC(CC(=O)O)c1ccc(Cl)s1 (centres undefined),-3.23% (inactive)
6,CCC(C)C(=O)c1c(O)c(C)c2oc3c(C)c(O)c(C(=O)C(C)CC)c(O)c3c2c1O (centres undefined),4.14% (inactive)
7,C[C@@H]1OC(O[C@H]2CC[C@]3(C=O)[C@H]4CC[C@]5(C)C(C6=CC(=O)OC6)CC[C@]5(O)[C@@H]4CC[C@]3(O)C2)[C@H](O)[C@H](O)[C@H]1O (some centres undefined),2.25% (inactive)
8,C/C=C(\C)C(=O)OC1CCC2(C)C3CCC4C5(O)CC(O)C6(O)C(CN7CC(C)CCC7C6(C)O)C5(O)CC42OC13O (centres undefined),6.21% (inactive)
9,C=C(C)C(=O)/C(=C/C(=O)O)OC,12.8% (inactive)
10,C=C1[C@@H]2CC[C@H]3[C@]4(C)C[C@H](O[C@@H]5O[C@H](CO)[C@@H](OS(=O)(=O)O)[C@H](OS(=O)(=O)O)[C@H]5OC(=O)CC(C)C)C[C@@H](C(=O)O)[C@H]4CC[C@]3(C2)[C@H]1O,5.29% (inactive)
11,CNC(=O)Oc1cccc2c1OC(C)(C)O2,-4.88% (inactive)
12,COc1ccc(C(c2ccc(OC)cc2)C(Cl)(Cl)Cl)cc1,-1.01% (inactive)
13,CCC(=O)Nc1ccc(Cl)c(Cl)c1,-20.3% (inactive)
14,Cc1c(O)c(C(=O)CC(C)C)c2oc3c(C(=O)CC(C)C)c(O)c(C)c(O)c3c2c1O,0.288% (inactive)
15,Cn1c(=O)c2c(ncn2CCCl)n(C)c1=O,-2.23% (inactive)
16,CC1CC(O)C2(O)C13CC(=O)OCC2(C)C(C)(O)C(=O)C3 (centres undefined),17.6% (inactive)
17,COP(=O)(OC)OC(Br)C(Cl)(Cl)Br (centres undefined),-10.9% (inactive)

row,Structure (SMILES),inhibition
1,CNC(=O)O/N=C(/C)SC,-23.1% (inactive)
2,C[C@H]1CC[C@]2(NC1)O[C@H]1C[C@H]3[C@@H]4CC[C@H]5C[C@@H](O[C@@H]6O[C@H](CO)[C@H](O[C@@H]7O[C@H](CO)[C@@H](O)[C@H](O[C@@H]8OC[C@@H](O)[C@H](O)[C@H]8O)[C@H]7O[C@@H]7O[C@H](CO)[C@@H](O)[C@H](O)[C@H]7O)[C@H](O)[C@H]6O)CC[C@]5(C)[C@H]4CC[C@]3(C)[C@H]1[C@@H]2C,1.84% (inactive)
3,CC(=O)O[C@H]1CC[C@@]2(C)[C@@H](CC[C@@H]3[C@@H]2CC[C@]2(C)C(=O)CC[C@@H]32)C1,0.969% (inactive)
4,CN1C2C[C@H](OC(=O)[C@H](CO)c3ccccc3)CC1[C@@H](O)C2 (some centres undefined),-3.17% (inactive)
5,COC1C(O)C(O[C@H]2CC[C@]3(C=O)C4C(OC(C)=O)C[C@]5(C)[C@@H](C6=CC(=O)OC6)CC[C@]5(O)C4CC[C@]3(O)C2)OC(C)C1OC(C)=O (some centres undefined),10.3% (inactive)
6,ClC1=C(Cl)C2(Cl)C3C(Cl)C(Cl)CC3C1(Cl)C2(Cl)Cl (centres undefined),-19% (inactive)
7,CCCCSP(=O)(SCCCC)SCCCC,10.6% (inactive)
8,COP(N)(=O)SC (centres undefined),4.36% (inactive)
9,CC(=O)O[C@H]1CC[C@]2(C)C3CC[C@]4(C)[C@@H](C5=CC(=O)OC5)[C@@H](OC(C)=O)C[C@]4(O)C3CC[C@@H]2C1 (some centres undefined),0.446% (inactive)
10,ClC1=C(Cl)C2(Cl)C3C(Cl)C=CC3C1(Cl)C2(Cl)Cl (centres undefined),0.441% (inactive)
11,CCC1(O)CC(OC2CC(N(C)C)C(O)C(C)O2)c2c(cc3c(c2O)C(=O)c2c(O)ccc(O)c2C3=O)C1C(=O)OC (centres undefined),-0.278% (inactive)
12,CC(C)OC(=O)Nc1cccc(Cl)c1,-6.1% (inactive)
13,CCOP(=S)(OCC)SCCSCC,3.96% (inactive)
14,CC1=CC(=O)C2=C(C)C[C@H](O)[C@H]3[C@H](C)C(=O)O[C@@H]3C12 (some centres undefined),-7.67% (inactive)
15,ClC(Cl)=C(c1ccc(Cl)cc1)c1ccc(Cl)cc1,-15% (inactive)
16,CCCCN(CC)c1c([N+](=O)[O-])cc(C(F)(F)F)cc1[N+](=O)[O-],-9.8% (inactive)
17,CCCC(C)C1(CC)C(=O)NC(=S)NC1=O (centres undefined),-1.13% (inactive)
